# SW480 rereplic: A quantitative high throughput screen for small molecules that induce DNA re-replication in SW480 colon adenocarcinoma cells; SW480 DNA re-replication, Hoechst DNA content imaging, 48 h; Potency, µM (highest dose often 46.1 µM), inactives show top-dose re-replication activation, usual class: activators; AID 624297, 2012; 1.8% of 340,000 active; further: potency means the concentration at half of the fitted maximal effect; % of control where 0% means no effect; nearly all actives have a fitted effect of over 55% in size
#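 Readout is total intensity of Hoechst-stained nuclei, excited at 405 nm and collected at 500-530 nm. Compound treatment lasted 48 hr at 37 C in 5% CO2 before staining.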
# VP16 counter: VP16 counterscreen qHTS for inhibitors of ROR gamma transcriptional activity; Drosophila S2 Gal4-VP16 UAS-luciferase, luminescence, 20 h; Potency, µM (titrated, usually from 53.6 µM), inactives show at the highest dose activity, negative = inhibition, hits mostly inhibitors; 3.5% of 310,000 active; AID 2546, 2010;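 further: Gal4-VP16 expression switched on by copper sulfate through the metallothionein promoter; potency means the concentration at half of the fitted maximal effect; on the % scale 0 is the no-effect control and ±100 the full control effect; nearly all actives have a fitted effect of over 50% in size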
# RORgamma inh: qHTS for inhibitors of ROR gamma transcriptional activity. AID 2551, 2010. Potency, µM (titrated, usually from 53.6 µM), for the others: top-dose activity change, negative = inhibition, most hits filed as inhibitors. 5.4% of 310,000 active. Drosophila S2 Gal4-RORgamma UAS-luciferase reporter, 20 h; further: potency means the concentration at half of the fitted maximal effect; on the % scale 0 is the no-effect control and ±100 the full control effect; nearly all actives have a fitted effect of over 60% in size
# Target sequence (P51450 whole entry, looked up, the tested form may be a part): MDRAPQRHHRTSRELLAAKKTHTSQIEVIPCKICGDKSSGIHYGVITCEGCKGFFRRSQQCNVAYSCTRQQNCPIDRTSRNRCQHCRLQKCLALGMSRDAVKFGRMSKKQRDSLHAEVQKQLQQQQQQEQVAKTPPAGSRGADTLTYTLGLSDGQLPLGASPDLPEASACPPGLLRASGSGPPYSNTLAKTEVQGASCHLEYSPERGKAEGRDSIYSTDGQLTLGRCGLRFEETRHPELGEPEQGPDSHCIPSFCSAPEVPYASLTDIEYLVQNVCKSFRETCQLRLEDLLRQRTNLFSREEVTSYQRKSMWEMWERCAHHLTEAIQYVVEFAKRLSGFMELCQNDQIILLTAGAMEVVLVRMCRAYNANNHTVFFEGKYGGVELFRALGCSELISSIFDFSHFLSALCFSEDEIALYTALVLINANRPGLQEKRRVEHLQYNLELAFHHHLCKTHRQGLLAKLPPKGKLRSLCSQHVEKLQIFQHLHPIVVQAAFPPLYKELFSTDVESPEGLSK
#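 Stable Schneider cell line, Gal4 DNA-binding domain fused to ROR gamma, UAS-luciferase. Cmpd 1 hr RT → CuSO4 700 uM final → 20 hr RT → luciferase reagent 10 min → luminescence.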
# Chronic BCR inh: qHTS Assay to Find Inhibitors of Chronic Active B-Cell Receptor Signaling; Potency, µM (highest dose often 46.1 µM), inactives show top-dose activity change, negative = inhibition, actives largely listed as inhibitors; ABC-DLBCL IkBa-CBG/CBR reporter, luminescence ratio, 4 h; 0.05% of 340,000 active; AID 493014, 2011; active means well fitted inhibition curve with a large enough effect in the signal ratio, with a control signal flat, not every such curve was filed as active; inconclusive means small, poorly fitted or top-dose-only effect, or effect the other way, or a change in a side signal; the % refers to the signal ratio;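 further: potency means the concentration at half of the fitted maximal effect; plate controls were basal doxycycline-induced cells for no effect and cells given 10 µM MG132 for full effect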
#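 Doxycycline induced both beetle luciferases in TMD8 lymphoma cells; IKK-driven degradation limits the IkappaBalpha-fused green signal, while red luminescence normalises for cell number and nonspecific effects. Compounds tested up to 46 uM, 4 hrs.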
# Giardia kill: Small Molecules that selectively kill Giardia lamblia: qHTS | AID 540267, 2011 | activity change, % at 7.66 µM, hits read low | 0.15% of 340,000 active | Giardia lamblia trophozoite viability; in the data active means activity change below about -80%; inconclusive means between about -30% and that limit;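 further: parasites exposed to compound for two days anaerobically before the ATP read; on the % scale 0 is the no-effect control and ±100 the full control effect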
#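 Each well holds 100 Giardia trophozoites and compound. After two days (48 hrs) at 37 deg C in anaerobic conditions, ATP is quantified by luminescence.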
# MCF10A rereplic: A quantitative high throughput screen for small molecules that induce DNA re-replication in MCF 10a normal breast cells; 2.9% of 350,000 active; MCF 10A DNA re-replication, Hoechst nuclear intensity, 48 h; Potency, µM (top dose mostly 46.1 µM), for the others: at the highest dose activity, positive = re-replication, hits mostly activators; AID 624296, 2012; further: potency means the concentration at half of the fitted maximal effect; % of control where 0% means no effect; nearly all actives have a fitted effect of over 50% in size
# * marks the source's active call; other numbers are inactive results; ? = inconclusive; nt = no result given; [ ] = another dose, or the depositor's remark. In the library only some 8.3% were active in any assay of this set; here they are far more common. Unless noted, the call rests on the fitted dose curve; in most records, active means well fitted curve in the direction sought with a large enough effect; inconclusive means small, poorly fitted or top-dose-only effect, or another doubt; inactive means no such curve, though single readings can be large; an effect the other way counts as inactive or inconclusive.
SMILES,SW480 rereplic,VP16 counter,RORgamma inh,Chronic BCR inh,Giardia kill,MCF10A rereplic
CCOc1ccc(C(=O)NC(=S)Nc2ccccc2N2CCCCC2)cc1[N+](=O)[O-],7%,0.5µM*,?,13%,12,9%
CCOC(=O)c1sc2nc(Cc3ccc(Cl)cc3)[nH]c(=S)c2c1C,-8%,?,2.8µM*,5%,-19,-5%
Cc1ccccc1C(=O)O/N=C(\N)c1ccc([N+](=O)[O-])cc1,0%,?,-18%,-7%,-19,5%
Cn1c(Cn2c3ccccc3c3ccccc32)n[nH]c1=S,-22%,13µM*,3.5µM*,-28%,12,5%
Cc1ncc([N+](=O)[O-])n1CCOC(=O)NC(NCc1cccnc1)C(Cl)(Cl)Cl (centres undefined),-2%,12%,?,-2%,-92*,8%
CC[C@H]1NC(=O)c2cc(S(N)(=O)=O)c(Cl)cc2N1,2%[20.6 µM],-29%[17 µM],10%[2.98 µM],nt,nt,0%[20.6 µM]
N#Cc1ccc(/C=N/N=C(N)N)cc1,-2%,4%,-13%,?,-3,-5%
COc1ccccc1-c1cc(=O)c2cc(O)ccc2o1,nt,-5%,-9%,nt,nt,nt
Cc1cccc(OCC(=O)Nc2cc(C)c(C)cc2O)c1,1%,-28%,3.5µM*,1%,4,-1%
CN(C)CCCN1C(=O)c2cccc3cccc(c23)C1=O,?,-8%,-44%,-2%,7,-4%
Cc1ccc(-c2nn(-c3ccccc3)cc2CN(Cc2ccccc2)C(=O)c2ccco2)o1,?,-86%,?,-28%,9,16µM*
CCOC(=O)C1(CCOc2ccccc2)CCN(Cc2nccn2CC)CC1,-8%,?,5µM*,?,2,?
CC(=O)Nc1ccc(S(=O)(=O)c2ccc([N+](=O)[O-])cc2)cc1,?,-15%,19%,-1%,-24,-2%
CCCCC(=O)Nc1ccc(NC(=S)NC(=O)c2ccco2)cc1OC,0%,0%,10%,-10%,-8,9%
COc1ccc(S(=O)(=O)N2CCC(C(=O)NCCC(=O)Nc3cccc(Cl)c3)CC2)cc1,?,-7%,1%,5%,-28,21µM*
CN(C)c1ccc2c(c1)OC(N)=C(C#N)C2c1cccc(F)c1 (centres undefined),?,-10%,3%,?,-6,4.1µM*
Cc1ccnc(NCc2c(O)ccc3ccccc23)c1,-10%,-7%,-2%,?,7,-2%
CCOC(=O)c1sc(/N=C/c2c(C)[nH]n(-c3ccccc3)c2=O)c(C#N)c1C,nt,2%,19%,3%,nt,nt
CC(=O)Nc1ccc(N=Cc2c(O)ccc3ccccc23)cc1,-8%,-2%,?,-12%,-29,3%
O=C1/C(=C\c2ccccn2)SC(=S)N1Nc1ncc(C(F)(F)F)cc1Cl,-4%,?,11µM*,3%,2,2%
O=[N+]([O-])c1cc(F)cc(F)c1Nc1ccc(F)cc1,-4%,nt,nt,nt,-6,-4%
CC(NC(=O)c1cc(S(=O)(=O)N2CCOCC2)ccc1F)c1ccc(-n2ccnc2)cc1 (centres undefined),20%,nt,nt,-2%,-12,-1%
Cc1ccc(C(=O)ONc2ccc(N=O)cc2)cc1,6%,13µM*,25µM*,-21%,5,-2%
Cc1ccccc1Nc1nc2ccccc2n1C(C)C,-6%,-4%,10µM*,0%,-1,-35%
CC(C)CC(NC(=O)NC(CCC(=O)O)C(=O)O)C(=O)O (centres undefined),nt,3%,2%,nt,nt,nt
SMILES,SW480 rereplic,VP16 counter,RORgamma inh,Chronic BCR inh,Giardia kill,MCF10A rereplic
Cc1cccc(CC(=O)NC2CC(=O)N(c3cccc(F)c3)C2)c1 (centres undefined),nt,nt,nt,-6%,nt,nt
O=C(CSc1ccccc1)N/N=C/c1ccccc1O,?,1.6µM*,0.63µM*,-28%,17,10%
O=C(NN=C1CCCCCC1)c1ccncc1,2%,4%,-17%,-20%,-2,0%
COc1ccc(S(=O)(=O)n2nc(C)c(S(=O)(=O)N3CCOCC3)c2C)cc1OC,nt,-4%,1%,4%,nt,nt
CCN1C(=O)c2cccc3c(NC(=O)c4ccccc4)ccc1c23,-8%,?,?,?,-16,0%
O=C(ONC1=NCCCCC1)c1ccc([N+](=O)[O-])cc1,-9%,-13%,10µM*,?,-26,-3%
O=c1[nH]ccc2c(O)cccc12,-7%,nt,nt,nt,-15,?
O=C(NNC1OC(CO)C(O)C(O)C1O)c1cccc(Br)c1 (centres undefined),-45%,11%[10 µM],11µM*,?,1,1%
COc1ccc(-c2cc(C(=O)Nc3cccnc3)c3ccccc3n2)cc1OC,0%,-1%,7%,?,10,?
CN1CCN(CCC(=O)N/N=C/c2cc([N+](=O)[O-])ccc2O)CC1,0%,?,?,5%,-9,?
CC1=CC(C)(C)N(C(=O)CN2C(=O)c3ccccc3C2=O)c2ccc(C)cc21,-7%,20µM*,?,-5%,9,-2%
CCN(CC)S(=O)(=O)c1ccc(C(=O)OC2CCCCC2CN(C)C)cc1 (centres undefined),?,-1%,-17%,-3%,2,0.1µM*
C=CCn1c(=S)[nH]c2ccc(Br)cc2c1=O,0%,3.2µM*,2.8µM*,?,6,1%
COc1cccc2sc3cc(NCc4ccc(C)o4)ccc3c(=O)c12,18µM*,nt,nt,-3%,-11,21µM*
COc1cc(C2C3=C(COC3=O)Oc3cc4c(cc32)OCO4)ccc1OC(C)=O (centres undefined),3.7µM*,nt,nt,nt,-2,?
CCN1C(=O)CC(NC2CCN(C(=O)c3ccc(F)cc3)CC2)C1=O (centres undefined),-36%,-1%,11%,0%,35,2%
COc1ccc(-c2cc(Cl)cc3c(=O)c4ccccc4n(C)c23)cc1F,18µM*,-2%,14%,0%,10,?

# Screening data deposited in PubChem by National Center for Advancing Translational Sciences (NCATS).
